Measured values taken from PubChem BioAssay AID1159580 (chemical genetic matrix, 2015).
Several values for one entry are separate records, joined by “and”; a condition that tells them apart may be missing. Identical values can stand only once. The whole screen tested about 5,500 compounds, of which about 2,000 (36%) were called active. Not shown: some 18% with an inconclusive outcome. No stated cut-off is given here; in the data, active means normalized growth mostly below about 0.91 (no sharp cut-off); inconclusive means no clear call, values can overlap the other calls; inactive means mostly above about 0.92. Some of the results follow.

Experiment: chemical genetic growth profiling, strain panel (AID 1159580);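 further: tested at 20 µM; growth read once vehicle control cultures reached saturation at 30 °C; 1 = growth at the plate median or of vehicle wells; lower values mean less growth of the strain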
Conditions: S. cerevisiae deletion strains, growth OD

Measured: normalized growth

COc1cnc(NS(=O)(=O)c2ccc(N)cc2)nc1
inactive: locus YAL021C, strain ccr4, hits give low values 1.01 | locus YAL026C, strain drs2, hits give low values 1 | locus YAL030W, strain snc1, hits give low values 1.01 | locus YBL061C, strain skt5, hits give low values 0.994 | locus YBR009C, strain hhf1, hits give low values 1.01 | locus YBR021W, strain FUR4, hits give low values 1.02 | locus YBR023C, strain chs3, hits give low values 0.998 | locus YBR171W, strain sec66, hits give low values 0.993 | locus YBR229C, strain ROT2, hits give low values 0.956 | locus YBR231C, strain swc5, hits give low values 0.991 | locus YBR279W, strain paf1, hits give low values 0.993 | locus YCL011C, strain gbp2, hits give low values 1 | locus YCL016C, strain dcc1, hits give low values 0.983 | locus YCL029C, strain bik1, hits give low values 0.98 | locus YCL069W, strain vba3, hits give low values 1 | locus YCR088W, strain abp1, hits give low values 1 | locus YDL005C, strain med2, hits give low values 0.997 | locus YDL035C, strain GPR1, hits give low values 0.996 | locus YDL040C, strain nat1, hits give low values 1 | locus YDL074C, strain BRE1, hits give low values 0.988 | locus YDL101C, strain DUN1, hits give low values 0.98 | locus YDL134C, strain PPH21, hits give low values 1 | locus YDL185W, strain tfp1, hits give low values 0.962 | locus YDL192W, strain arf1, hits give low values 0.972 | locus YDR001C, strain nth1, hits give low values 0.997 | locus YDR069C, strain doa4, hits give low values 1.01 | locus YDR101C, strain arx1, hits give low values 0.983 | locus YDR137W, strain rgp1, hits give low values 0.996 | locus YDR159W, strain sac3, hits give low values 0.92 | locus YDR162C, strain NBP2, hits give low values 0.992 | locus YDR195W, strain ref2 0.984 | locus YDR297W, strain sur2, hits give low values 1.01 | locus YDR318W, strain mcm21, hits give low values 0.986 | locus YDR334W, strain swr1, hits give low values 0.998 | locus YDR335W, strain msn5, hits give low values 0.993 | locus YDR388W, hits give low values 0.985 | locus YDR392W, strain spt3, hits give low values 0.925 | locus YDR502C, strain sam2, hits give low values 0.987 | locus YEL003W, strain gim4, hits give low values 1 | locus YEL037C, strain rad23, hits give low values 0.999 | locus YEL061C, strain CIN8 (second series), hits give low values 1 | locus YEL061C, strain CIN8, hits give low values 0.979 | locus YER015W, strain faa2, hits give low values 1 | locus YER016W, strain bim1, hits give low values 0.998 | locus YER110C, hits give low values 0.969 | locus YER111C, strain swi4, hits give low values 1.01 | locus YER155C, strain BEM2 (second series), hits give low values 1.02 | locus YER155C, strain BEM2, hits give low values 1 | locus YER167W, strain BCK2, hits give low values 0.99 | locus YFR010W, strain ubp6, hits give low values 0.989 | locus YGL078C, strain dbp3, hits give low values 0.978 | locus YGL086W, strain mad1, hits give low values 0.985 | locus YGL167C, strain pmr1, hits give low values 0.993 | locus YGL173C, strain kem1, hits give low values 1.01 | locus YGL227W, strain vid30, hits give low values 1 | locus YGL240W, strain doc1, hits give low values 0.994 | locus YGL248W, strain PDE1, hits give low values 0.976 | locus YGL253W, strain hxk2, hits give low values 0.994 | locus YGR135W, strain pre9, hits give low values 0.988 | locus YGR229C, strain SMI1, hits give low values 1.01 | locus YGR252W, strain gcn5, hits give low values 0.949 | locus YHR013C, strain ard1, hits give low values 1 | locus YHR027C, strain rpn1, hits give low values 0.982 | locus YHR030C, strain SLT2, hits give low values 1 and 0.997 | locus YHR079C, strain IRE1 (second series), hits give low values 0.984 | locus YHR079C, strain IRE1, hits give low values 0.989 | locus YHR094C, strain hxt1, hits give low values 0.984 | locus YHR129C, strain ARP1, hits give low values 0.997 | locus YHR142W, strain chs7, hits give low values 1 | locus YHR200W, strain rpn10, hits give low values 0.969 | locus YIL066C, strain RNR3, hits give low values 0.978 | locus YIL073C, strain SPO22, hits give low values 0.999 | locus YIL125W, strain kgd1, hits give low values 0.974 | locus YIR030C, strain dcg1, hits give low values 0.982 | locus YJL092W, strain hpr5, hits give low values 1 | locus YJL095W, strain BCK1 (second series), hits give low values 0.988 | locus YJL095W, strain BCK1, hits give low values 0.983 and 1.01 | locus YJL115W, strain asf1, hits give low values 0.993 | locus YJL129C, strain trk1, hits give low values 0.986 | locus YJL134W, strain LCB3, hits give low values 0.995 | locus YJL154C, strain vps35, hits give low values 1 | locus YJL164C, strain tpk1, hits give low values 0.981 | locus YJL166W, strain qcr8, hits give low values 1.01 | locus YJL168C, strain set2, hits give low values 0.982 | locus YJL187C, strain SWE1 (second series), hits give low values 0.965 | locus YJR043C, strain POL32, hits give low values 0.992 | locus YJR066W, strain TOR1, hits give low values 0.934
